Source: PubChem
This is a sample that favours compounds with a hit; in the whole collection about 6.6% have one here.
HepG2 tox – qHTS for Inhibitors of TGF-b: Cytotox Counterscreen; HepG2 CAGA-GFP viability, ATP luminescence, 18 h; Potency, µM (doses to about 46.1 µM), inactives show at the highest dose activity change, negative = cytotoxicity, usual class: cytotoxic; 410,000 tested, 0.76% active
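CellTiter-Glo luminescence gave cytotoxicity after 18 hours at 37 degrees C. The cells were HepG2 CAGA-GFP in 1% FBS DMEM, stimulated with 500 pg/mL TGF-beta after compound addition. %Activity was normalised to no-cell wells (complete cell-killing) and DMSO (no toxicity), and curves were fitted and classified.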
TGFb inhibitor – qHTS for Inhibitors of TGF-b; 410,000 tested, 1.2% active; HepG2 CAGA-GFP TGF-b/SMAD3 reporter, GFP fluorescence, 18 h; TGF-beta stimulated, 500 pg/mL final; AID 588855, 2011; Potency, µM (series often up to 46.1 µM), for inactives: at the top dose activity, negative = inhibition, most hits filed as inhibitors; further: on the % scale 0 is the no-effect control and ±100 the full control effect; nearly all actives have a fitted effect of over 65% in size
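HEPG2 CAGA-GFP, 1000 cells/well; 2 h settle, 37 C; cpd via pin tool; TGF-b 500 pg/mL final; 18 h, 37 C; GFP imaging ex488/em500-530; %Activity normalised to -TGF-b and +DMSO controls; CRC fit, curve class.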
HT1080 IDH1KD tx – qHTS for induction of synthetic lethality in tumor cells producing 2HG: qHTS for the HT-1080-IDH1KD cell line; AID 686971, 2013; Potency, µM (titrated, usually from 46.1 µM), for inactives: at the highest dose activity, negative = toxicity, usual class: cytotoxic; 360,000 tested, 2% active; HT-1080 IDH1 knockdown viability, ATP luminescence, 48 h;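 further: 0% = DMSO wells and -100% = cell-free medium wells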
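Luminescent ATP read-out (CellTiter-Glo, 10 min at room temperature) after 48 h compound exposure at 37 °C gave viability of IDH1-knockdown HT-1080 cells. Activity was normalised to DMSO and cell-free wells, then fitted as concentration-response curves.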
HT1080NT lethal – qHTS for induction of synthetic lethality in tumor cells producing 2HG: qHTS for the HT-1080-NT fibrosarcoma cell line; HT-1080-NT fibrosarcoma viability, CellTiter-Glo ATP luminescence, 48 h; 360,000 tested, 1.6% active; Potency, µM (doses to about 46.1 µM), inactives show at the highest dose activity, negative = less viability, actives largely listed as cytotoxic; AID 686970, 2013;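 further: NT is the 2HG producing partner of a matched IDH1 knockdown line; 0% = DMSO-treated cells and -100% = media-only wells without cells; nearly all actives have a fitted effect of over 55% in size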
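Toxicity toward the 2HG-producing NT line was scored as %Activity, normalised to DMSO and no-cell wells, from CellTiter-Glo luminescence after 48 hours' treatment.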
KB-V1 cytotox – qHTS assay for MDR1-selective chemotherapeutics: Primary screen using the drug-selected MDR subline cells KB-V1; Potency, µM (titrated, usually from 46.1 µM), actives largely listed as cytotoxic; KB-V1 MDR cells viability, CellTiter-Glo, 72 h; 400,000 tested, 3.4% active; further: on the % scale 0 is the no-effect control and ±100 the full control effect; nearly all actives have a fitted effect of over 60% in size
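Cytotoxicity toward P-gp-expressing KB-V1 cells was determined as loss of CellTiter-Glo luminescence after 72 h at 37 degrees C. Compounds were tested in quantitative HTS format across a concentration range, with curves fitted to normalized data.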
KB-3-1 cytotox – qHTS assay for MDR1-selective chemotherapeutics: Primary screen using the parental adenocarcinoma cell KB-3-1. Potency, µM (doses to about 46.1 µM), hits mostly cytotoxic. 400,000 tested, 1.4% active. KB-3-1 viability, CellTiter-Glo ATP luminescence, 72 h; further: on the % scale 0 is the no-effect control and ±100 the full control effect; nearly all actives have a fitted effect of over 60% in size
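Viability of parental KB-3-1 cells, measured by CellTiter-Glo luminescence, followed a 72 h incubation at 37 °C with pinned compounds in phenol-red-free DMEM containing 10% FBS.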
The depositor's hits bear a star; i = inactive; ? = inconclusive; / = not tested or not shown; [ ] = remark or other dose. The call rests on the fitted dose curve; in most records, active means well fitted curve in the direction sought with a large enough effect; inconclusive means small, poorly fitted or top-dose-only effect, or another doubt; inactive means no such curve, though single readings can be large; an effect the other way counts as inactive or inconclusive. Potency means the concentration at half of the fitted maximal effect.

SMILES	HepG2 tox	TGFb inhibitor	HT1080 IDH1KD tx	HT1080NT lethal	KB-V1 cytotox	KB-3-1 cytotox
Cc1c(C(=O)NCc2cccc(C(F)(F)F)c2)sc(=O)n1Cc1cccc(F)c1	-1%	?	?	?	15µM*	?
CC(OC(=O)c1cc2sccc2n1C)C(=O)NCCc1ccccc1 (configuration not stated)	-13%	-13%	?	?	13µM*	i
COc1ccc(/C=c2\[nH]c(=O)/c(=C/c3ccc(OC)c(OC)c3)[nH]c2=O)cc1OC	-14%	2%	/	/	?	?
CC(=O)NNC(=O)c1[nH]c2ccc(Br)cc2c1-c1ccccc1	-15%	?	?	?	i	i
O=S(=O)(c1ccc(Cl)c(Cl)c1)c1snnc1-c1ccccc1	16µM*	?	8.2µM*	16µM*	?	5.2µM*
COc1ccc(-c2n(Cc3ccccc3)c3ccccc3[n+]2Cc2ccccc2)cc1	-45%	7.9µM*	5.8µM*	4.6µM*	i	7.3µM*
CC(OC(=O)c1cc2sccc2n1C)C(=O)NCC1CCCO1 (configuration not stated)	-26%	-20%	-5%	?	i	i
CCOC(=O)c1cc(-c2ccc(C)cc2)nn1Cc1ccccc1	-34%	-17%	/	/	i	i
O=C(Nc1ccc(-n2cccn2)cc1)C1CCCCN1Cc1cccc2c1OCO2 (configuration not stated)	20%	2%	?	?	?	4.1µM*
CC(=O)Oc1ccc2occ(-c3ccccc3)c2c1	2%	-16%	-9%	-3%	i	i
COc1ccc(N2CCN(C(=O)c3ccc(Oc4ccc(C(F)(F)F)cn4)cc3)CC2)cc1	-31%	11%	-16%	6%	?	?
Cc1nn(-c2ccccc2)c(C)c1/C=N/Nc1nc2ccccc2[nH]1	-46%	?	18µM*	?	?	?
Cc1ccc2nc(SCC(=O)c3ccc(Cl)s3)[nH]c2c1	-13%	-16%	9%	18%	13µM*	i
CCOC(=O)C1CCN(Cc2cc(C(C)C)c(O)c(C(C)C)c2)CC1	-32%	?	-9%	0%	?	i
O=C(NCc1cccs1)c1nn(-c2ccccc2F)nc1CO	-20%	0%	/	/	/	/
CC(OC(=O)c1cccc(S(=O)(=O)Nc2cccc(C(F)(F)F)c2)c1)C(=O)Nc1ccc2c(c1)OCCO2 (configuration not stated)	-32%	?	-9%	-15%	15µM*	?
COc1ccc(N2CC(O)=C(c3nc4ccccc4s3)C2=N)cc1	0%	6%	-28%	?	i	i
O=C(NC1CCCCC1)N1CCCC(c2nc(-c3cccs3)no2)C1 (configuration not stated)	-14%	-5%	-28%	-1%	i	i
N#CCSc1ncccc1-c1nc2ccccc2[nH]1	-14%	0%	-3%[9.24 µM]	-2%	i	i
Cn1c(=O)c2sccc2n2c(CCCC(=O)Nc3ccc(Oc4ccc(Cl)cc4)cc3)nnc12	-52%	?	/	/	/	/
CC(=O)Nc1cc(-c2cccc(C(=O)NCCN(C)C)c2)cn2c(-c3ccccc3)cnc12	-34%	68%	16µM*	?	i	i
COc1cc(N2C(=O)C=CC2=O)c(OC)cc1Cl	-91%	11µM*	?	18µM*	?	?
COc1ccc2nc(SCC(=O)Nc3ccccc3C)[nH]c2c1	0%	-9%	1%	3%	15µM*	i
Cc1cc(/C=N/NC(=O)c2ccncc2)c(C)n1-c1ccccc1	7%	1%	-4%	-3%	i	i
COc1ccc(/C=C2\CCc3ccccc3C2=O)cc1OC	9%	?	0%	2%	16µM*	i
SMILES	HepG2 tox	TGFb inhibitor	HT1080 IDH1KD tx	HT1080NT lethal	KB-V1 cytotox	KB-3-1 cytotox
CCN1CCN(c2nc(Nc3ccccc3)nc(N)c2[N+](=O)[O-])CC1	-9%	?	12%	12%	i	i
Cc1ccc(OCCSc2nc3ccccc3n2CC(=O)N2CCOCC2)cc1	-3%	-11%	/	/	i	i
CN(C)N1C(N)=C(C#N)C(c2cccc3ccccc23)C2=C1CC(c1ccccc1)CC2=O (configuration not stated)	-28%	?	?	?	21µM*	13µM*
Cc1cc(NC(=O)c2ccc(Br)o2)ccc1NC(=O)c1ccco1	10µM*	15%	?	?	10µM*	?
CC1CCCCC1NC(=O)CN1CCN(S(=O)(=O)c2ccc(Br)s2)CC1 (configuration not stated)	-6%	-1%	-11%	1%	9.2µM*	?
Cc1cc(O)c(C(=O)/C=C/c2ccc(Cl)cc2)c(=O)o1	-30%	-4%	7%	0%	?	16µM*
O=C(NCc1ccccc1)c1cccc(COc2ccccc2Cl)c1	-17%	-16%	-22%	-19%	?	i
CCC(CC)C(=O)N1N=C(c2ccc(NS(C)(=O)=O)cc2)CC1c1ccc(C)cc1 (configuration not stated)	-10%	?	-9%	8%	18µM*	i
CCN(CC)c1ccc(S(=O)(=O)N2CCCCC2)cc1NC(=O)CSCc1c(C)noc1C	-22%	-12%	-16%	-3%	i	23µM*
O=C(CN1C(=O)C2(SCC(=O)N2c2ccccc2)c2ccccc21)Nc1ccccc1C(F)(F)F (configuration not stated)	-8%	1%	/	/	i	i
COC(=O)c1c(NC(=O)COc2ccc(OC)cc2)sc2c1CCC(C)C2 (configuration not stated)	-100%	13µM*	/	/	?	?
CSc1nc(N(C)NC(=O)c2ccc(Cl)cc2)c2ccccc2n1	-17%	?	?	0.73µM*	2.9µM*	0.58µM*
O=C(Cn1cc([N+](=O)[O-])nc1[N+](=O)[O-])N1CCN(c2ccccc2)CC1	-108%	?	26µM*	-21%	i	i
CN1CCN(C(=O)CCCN2C(=O)/C(=C/c3ccccc3)SC2=S)CC1	-29%	?	?	?	?	?
COc1ccc(CCNC(=O)CSCc2ccc(Cl)cc2)cc1OC	-21%	?	10%	2%	6.5µM*	i
